Consider 20 compounds from article PMC5540273 (PLoS ONE, 2017).

Molecules are shown by their SMILES. Several values for one entry are separate records, joined by “and”; a condition that tells them apart may be missing. Equal entries are not always repeated. Where two headings read alike, the source gives them in different places.

Assay [1] relates to CDK4. Conditions: n = 1.
Assay [2] has as its system CDK5. The following applies: concentration: 1 μM, replicates: in singlicate; n = 1.
The subject of assay [3] is CDK7. Conditions: n = 1.
Assay [4] concerns CDK8. Conditions: concentration: 1 μM, replicates: in singlicate; n = 1.
Assay [5] relates to CDK9. The following applies: n = 1.
The test system of assay [6] is CDKL1. The following applies: concentration: 1 μM, replicates: in singlicate; n = 1.
For assay [7], the system named is CDKL2. The following applies: n = 1.
Assay [8] deals with CDKL3. The following applies: concentration: 1 μM, replicates: in singlicate; n = 1.
In assay [9] the test system is CDKL5. Conditions: concentration: 1 μM, replicates: in singlicate; n = 1.
Assay [10] deals with CHEK1. The following applies: n = 1.
Where [11] appears, read: concentration: 1 μM, replicates: in singlicate.
Setting [12] is: concentration: 1 μM,replicates: in singlicate, 1 µM.
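Also: KINOMEscan kinase panel screen.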

For `COc1ccc(CNC(=O)NC2CCN(c3ccnc(Nc4cc(OC)c(OC)c(OC)c4)n3)C2)cc1` (centres unmarked) [GSK1379748], the “%Inh” value in assay [1] (setting [11]) is 36%; in [2] it was 0%; in [3] (setting [11]) it was 0%; in assay [4], 51%; in assay [5] (setting [11]), 0%; in [6], 15%. Also, the “%Inh” value in [7] (setting [11]) is given as 20%; in assay [8], 0%; in assay [9], 0%; in assay [10] (setting [11]) it was 0%.
Take `CC1=C(C(=O)Nc2cc3cn[nH]c3cc2F)C(c2ccc(C(F)(F)F)cc2)CC(=O)N1` (centres unmarked) [GSK429286]: the “%Inh” value in [1] (setting [11]) was 11%; in assay [2], 0%; in assay [3] (setting [11]) it was 0%; in assay [4], 18%; in assay [5] (setting [11]), 0%; in assay [6], 0%. Moreover, the “%Inh” value was 4% in assay [7] (setting [11]), 0% in [8], 10% in [9] and 7% in [10] (setting [11]).
Regarding `Fc1cccc(COc2nnc(-c3ccc4c(c3)CCO4)o2)c1`, the “%Inh” value in assay [1] (setting [11]) is listed as 0%; in assay [2], 0%; in [3] (setting [11]) it was 9%; in assay [4], 19%; in [5] (setting [11]), 0%; in [6], 0%. Further, the “%Inh” value in assay [7] (setting [11]) is 9%; in assay [8], 9%; in assay [9], 0%; in [10] (setting [11]), 0%.
Consider `CSc1nn2c(=O)cc(N3CCOCC3)nc2n1Cc1cccc(C(F)(F)F)c1C` [GSK2363608], for which the “%Inh” value was 15% and 0% in assay [1] (setting [12]); 0% in assay [2]; 7% and 0% in assay [3] (setting [12]); 0% in [4]; 7% and 0% in assay [5] (setting [12]); 0% in assay [6]. For the same compound, the “%Inh” value in assay [7] (setting [12]) was 17% and 30%; in [8], 0%; in assay [9] it was 0%; in assay [10] (setting [12]), 4% and 11%.
Consider `CS(=O)(=O)c1ccc(-c2nc3n(c2-c2ccncc2)CCC3)cc1` [SKF-105942], for which the “%Inh” value in assay [1] (setting [11]) stood at 9%; in assay [2], 0%; in [3] (setting [11]) it was 0%; in assay [4] it was 0%; in [5] (setting [11]), 100%; in [6], 28%. Moreover, the “%Inh” value in assay [7] (setting [11]) was determined as 17%; in [8] it was 0%; in assay [9] it was 4%; in [10] (setting [11]) it was 0%.
As to `CCn1c(-c2cccnc2O)nc2cnccc21` [SB-736715], the “%Inh” value in assay [1] (setting [11]) is recorded as 4%; in assay [2] it was 0%; in [3] (setting [11]) it was 0%; in [4], 33%; in [5] (setting [11]), 0%; in [6] it was 13%. For the same compound, the “%Inh” value worked out at 0% in assay [7] (setting [11]), 10% in assay [8], 0% in [9] and 0% in assay [10] (setting [11]).
For `COC(=O)c1c(-c2ccccc2)c2cc(OC)ccc2c(=O)n1Cc1ccccc1`, the “%Inh” value in assay [1] (setting [11]) is on record as 0%; in assay [2], 11%; in assay [3] (setting [11]), 15%; in assay [4] it was 7%; in [5] (setting [11]) it was 9%; in assay [6] it was 3%. Moreover, the “%Inh” value in assay [7] (setting [11]) was 13%; in assay [8], 12%; in assay [9], 0%; in assay [10] (setting [11]) it was 0%.
For the compound `Cl.c1ccc(-c2n[nH]cc2-c2ccnc(-c3ccc(CN4CCOCC4)cc3)c2)nc1` [GW776245], the “%Inh” value amounted to 0% in [1] (setting [11]); 12% in assay [2]; 0% in assay [3] (setting [11]); 52% in [4]; 0% in assay [5] (setting [11]); 59% in assay [6]. Also, the “%Inh” value in [7] (setting [11]) is 9%; in [8], 6%; in assay [9] it was 0%; in assay [10] (setting [11]) it was 0%.
As to `COc1cc2nccc(Nc3ccc(NC(=O)c4ccc(C)cc4)c(O)c3)c2cc1OC.Cl` [GW440132], the “%Inh” value in assay [1] (setting [11]) came to 35%; in assay [2] it was 0%; in assay [3] (setting [11]), 75%; in assay [4], 33%; in [5] (setting [11]), 0%; in [6], 4%. The “%Inh” value is recorded as 13% in [7] (setting [11]), 0% in assay [8], 0% in assay [9] and 0% in assay [10] (setting [11]).
As to `Cc1cccc(-c2nc(Nc3cccc(C(N)=O)c3)c3ccccc3n2)n1` [GW876019], the “%Inh” value is 0% in [1] (setting [11]); 0% in [2]; 8% in [3] (setting [11]); 36% in [4]; 0% in assay [5] (setting [11]); 36% in assay [6]. Moreover, the “%Inh” value in assay [7] (setting [11]) is recorded as 13%; in assay [8], 0%; in assay [9], 1%; in assay [10] (setting [11]), 0%.
Turning to `Cc1cccc(-c2nc(Nc3ccncc3)c3ccccc3n2)n1` [GW855857], the “%Inh” value was found to be 0% in assay [1] (setting [11]); 0% in assay [2]; 0% in assay [3] (setting [11]); 65% in assay [4]; 0% in [5] (setting [11]); 47% in assay [6]. The “%Inh” value in assay [7] (setting [11]) was 10%; in assay [8] it was 0%; in assay [9], 0%; in assay [10] (setting [11]), 0%.
Turning to `CCCc1ccc(S(=O)(=O)NC2CCN(c3ccnc(Nc4ccc(F)cc4)n3)C2)cc1` (centres unmarked) [GSK1379715], the “%Inh” value in assay [1] (setting [11]) was 0%; in assay [2], 0%; in assay [3] (setting [11]), 0%; in assay [4], 0%; in [5] (setting [11]) it was 0%; in assay [6], 13%. In addition, the “%Inh” value in assay [7] (setting [11]) stood at 38%; in assay [8] it was 0%; in assay [9], 0%; in [10] (setting [11]), 6%.
Regarding `Cc1cc(-c2ccc3c(c2)CC[C@@H](N[C@@H](C)c2ccccc2)C3)cnc1N.Cl` [GW412617], the “%Inh” value in [1] (setting [11]) was 26%; in assay [2], 4%; in assay [3] (setting [11]), 0%; in assay [4], 14%; in assay [5] (setting [11]), 0%; in assay [6], 0%. Further, the “%Inh” value in assay [7] (setting [11]) amounted to 18%; in assay [8] it was 0%; in [9], 0%; in assay [10] (setting [11]), 14%.
Regarding `COC(=O)c1c(-c2ccccc2)c2cc(C(=O)O)ccc2c(=O)n1Cc1ccccc1`, the “%Inh” value in assay [1] (setting [11]) was 0%; in [2], 0%; in assay [3] (setting [11]), 0%; in assay [4], 13%; in assay [5] (setting [11]), 0%; in assay [6] it was 0%. Besides, the “%Inh” value stood at 6% in assay [7] (setting [11]), 4% in assay [8], 21% in assay [9] and 0% in assay [10] (setting [11]).
With `Cc1ccc(NC(=O)Nc2cccc(Cl)c2)cc1-c1ccc(C(=O)Nc2ccncc2)cc1` [GSK1398468], the “%Inh” value in assay [1] (setting [11]) stood at 0%; in assay [2], 0%; in assay [3] (setting [11]) it was 0%; in assay [4], 0%; in assay [5] (setting [11]) it was 0%; in assay [6], 13%. Besides, the “%Inh” value is recorded as 52% in [7] (setting [11]), 0% in assay [8], 0% in assay [9] and 0% in [10] (setting [11]).
For `COc1cc2ncnc(Nc3ccc4nc(-c5ccccc5)[nH]c4c3)c2cc1OC.Cl` [GW282450], the “%Inh” value in assay [1] (setting [11]) was 20%; in assay [2] it was 0%; in [3] (setting [11]) it was 0%; in assay [4] it was 0%; in [5] (setting [11]), 0%; in assay [6] it was 1%. The “%Inh” value in [7] (setting [11]) was 7%; in [8], 0%; in assay [9], 1%; in assay [10] (setting [11]) it was 0%.
Regarding `Cc1cccc(-c2nc(Nc3ccc4[nH]ncc4c3)c3ccccc3n2)n1` [GW857175], the “%Inh” value is listed as 0% in assay [1] (setting [11]); 3% in assay [2]; 8% in assay [3] (setting [11]); 0% in [4]; 0% in [5] (setting [11]); 0% in assay [6]. Besides, the “%Inh” value stood at 7% in [7] (setting [11]), 4% in assay [8], 18% in assay [9] and 4% in assay [10] (setting [11]).
As for `O=C(Nc1ccc2c(c1)OCO2)NC1CCN(c2ccnc(Nc3ccc(F)cc3)n2)C1` (centres unmarked) [GSK1379724], the “%Inh” value came out at 0% in assay [1] (setting [11]); 0% in assay [2]; 0% in assay [3] (setting [11]); 33% in assay [4]; 0% in assay [5] (setting [11]); 0% in assay [6]. The “%Inh” value in assay [7] (setting [11]) amounted to 49%; in assay [8] it was 0%; in [9], 3%; in assay [10] (setting [11]) it was 0%.
On to `Cn1cncc1-c1ccc2ncnc(Nc3ccc(OCc4ccccc4)cc3)c2c1` [GW320571], for which the “%Inh” value in assay [1] (setting [11]) was determined as 0%; in assay [2], 3%; in assay [3] (setting [11]), 0%; in assay [4], 29%; in [5] (setting [11]), 0%; in assay [6], 0%. Also, the “%Inh” value in assay [7] (setting [11]) is 19%; in assay [8] it was 0%; in assay [9] it was 0%; in [10] (setting [11]), 15%.
For the compound `CN(C)CCN(C)C(=O)c1cc(-c2ccncc2)c(-c2ccc(Cl)c(O)c2)o1.Cl.Cl` [SB-710397], the “%Inh” value in assay [1] (setting [11]) is 0%; in assay [2], 0%; in assay [3] (setting [11]), 0%; in [4], 37%; in assay [5] (setting [11]), 0%; in assay [6] it was 0%. Besides, the “%Inh” value in [7] (setting [11]) is given as 20%; in [8], 0%; in [9] it was 2%; in assay [10] (setting [11]), 9%.
